Shown are actives, neighbours in structure and some others; about 0.68% of the full set was active somewhere.
Sa RN4220 lethal = kills Staphylococcus aureus RN4220; S. aureus RN4220 growth, OD600, 16 h; inhibition, % (test concentration not listed); 330,000 tested, 0.33% active; AID 1259311; in the data active = inhibition above about 85%
Sa ugtP lethal = compounds lethal to S. aureus RN4220 ugtP deletion mutant; growth inhibition, % (test concentration not listed); 330,000 tested, 0.54% active; OD600 growth, 16 h; in the data active = growth inhibition above about 68%
Mtb hypoxia inh = Mtb hypoxia fluorescent reporter inhibition; M. tuberculosis hypoxia-regulated fluorescent reporter, fluorescence; fluorescence inhibition, % (no concentration beside the values); 300,000 tested, 0.1% active; AID 1159583; in the data active = fluorescence inhibition mostly above about 23%, no sharp cut-off; inactive = mostly below about 17%
Each line names hits and unclear results; the compound was inactive in the other large screens.

O=C(Cn1nc(-c2nn(CC(=O)c3ccccc3)c3[n+]2CCCCC3)[n+]2c1CCCCC2)c1ccccc1	none
COc1cccc(C2=Nn3c(nnc3-c3ccccc3O)SC2)c1	none
COC(=O)C1=C(c2ccc(F)cc2F)CC2CCC1N2C(=O)NCCO (stereo not given)	none
COc1cc(CCCN2C(N)=NCC2Cc2ccccc2)cc(OC)c1OC (stereo not given)	none
CSCCC(NC(=O)c1ccccc1Br)C(=O)NNC(=O)c1ccco1 (stereo not given)	none
O=C(NCCc1ccc(Cl)cc1)c1ccc(CS(=O)Cc2ccc(Cl)cc2)o1 (stereo not given)	Sa ugtP lethal 99.3
Cc1ccc2nc(/C(C#N)=C\c3ccc(N4CCOCC4)o3)[nH]c2c1	none (no result: Mtb hypoxia inh)
CC1C/C(=C/c2cccs2)C(=O)/C(=C/c2cccs2)C1 (stereo not given)	Sa ugtP lethal 90
O=C(NCc1ccncc1)c1cccc(S(=O)(=O)N2CCc3ccccc32)c1	Mtb hypoxia inh 27.8
COc1cc(N=Nc2ccccc2C(=O)O)ccc1O	Mtb hypoxia inh 48.4
CCCC=C1CCCOC(C(=O)NCCN2CCOCC2)(C(F)(F)F)C1 (stereo not given)	none
O=[N+]([O-])c1ccccc1N=Nc1ccc(O)cc1	none
CC1(C)SC2C(NC(=O)COc3ccccc3)C(=O)N2C1C(=O)OCc1ccccc1 (stereo not given)	Sa RN4220 lethal 100, Sa ugtP lethal 100
O=C(NC1CCC(=O)N(CCC(Oc2ccccc2)c2ccccc2)CC1)OCc1ccccc1 (stereo not given)	none
COCCCNc1nc2cc(OC)c(OC)cc2c2nc(-c3ccccc3)nn12	none
O=C(Nc1ccc(NC(=S)NC(=O)c2ccccc2F)cc1)c1cccs1	none (not shown: Mtb hypoxia inh)
CCOC(=O)c1cccc2c1-c1ccccc1C2=NO	Sa ugtP lethal 87.9
NS(=O)(=O)c1ccc(NN=Cc2ccc(O)cc2O)c([N+](=O)[O-])c1	none
COc1cc(-c2nc3ccccc3nc2-c2ccc(O)c(OC)c2)ccc1O	none
CC(C)C(NC(=O)c1ccccc1)C(=O)OCC(=O)Nc1ccc2c(c1)OCCO2 (stereo not given)	none
O=C(Oc1c(Cl)cc(Cl)c2cccnc12)c1cccc([N+](=O)[O-])c1	Sa RN4220 lethal 97.3, Sa ugtP lethal 97.1
O=C(O)CCN1C(=O)/C(=C\c2ccncc2)SC1=S	Mtb hypoxia inh 38
CCOC(=O)C1=C(O)C(=Cc2cc(C)n(-c3ccc(F)cc3)c2C)N=C1C	none
COc1ccc(C2CC(=O)C=C(c3ccc(Cl)c(F)c3)C2)cc1 (stereo not given)	none
Cc1c(OCc2ccccc2)c(=O)ccn1Cc1ccc(Cl)cc1	none
CCOC(=O)C1C2COc3ccc(C)cc3C2N2C(=O)c3cc(Cl)ccc3NC(=O)[C@@]12C (stereo not given in full)	none
CCCN(CC(=O)Nc1ccccc1Br)CC(=O)Nc1ccc(F)c(F)c1F	none
O=C(NN=Cc1sc(=O)[nH]c1-[n+]1ccccc1)c1ccccc1[O-]	none
CC(=O)OC1CC[C@]2(C)C3=CC[C@]4(C)C(C(C)OC(C)=O)CCC4C3CCC2C1 (stereo not given in full)	none
C[N+](C)(C)CCCCCC[N+](C)(C)C	none
C(=C\c1nc(N2CCCC2)c2ccccc2n1)/c1ccccc1	Mtb hypoxia inh 45.4
Oc1c(C(c2ccc(Cl)cc2)N2CCCC2)cc(Cl)c2cccnc12 (stereo not given)	Sa RN4220 lethal 100, Sa ugtP lethal 100
COC(=O)c1ccc(CN2C(C(=O)OC)C[C@@]3(O)C(O)C(O)C(O)CC23)cc1 (stereo not given in full)	none
CCOC(=O)c1cccc(-[n+]2c(-c3ccccc3)cc(-c3ccccc3)cc2-c2ccccc2)c1	none (not shown: Mtb hypoxia inh)
Cc1ccc(S(=O)(=O)Nc2ccccc2-c2ccccc2NS(=O)(=O)c2ccc(C)cc2)cc1	none (no result: Mtb hypoxia inh)
CCOC(=O)c1c(-c2ccccc2)oc2ccc(OC)cc12	Sa ugtP lethal 90 (no result: Mtb hypoxia inh)
COc1ccc(N2CC(C(=O)NN=Cc3ccc([N+](=O)[O-])cc3)CC2=O)cc1 (stereo not given)	none
O=C(O)CCC(=O)Nc1nnc(C(F)(F)F)s1	none (no result: Mtb hypoxia inh)
COc1ccc(C2C3C(=O)N(C(C)(C)C)C(=O)C3[C@]3(Cc4ccccc4)C(=O)N(c4cccc(F)c4)C(=O)N23)cc1 (stereo not given in full)	none
O=C(/C=C/c1ccc(S(=O)(=O)N2CCOCC2)cc1)NCCc1ccc(C(F)(F)F)cc1	Mtb hypoxia inh 25

Screens: PubChem BioAssay, ICCB-Longwood Screening Facility, Harvard Medical School
